Among the data in PMC7862700, “An all-to-all approach to the identification of sequence-specific readers for epigenetic DNA modifications on cytosine” are binding signal values, retold here.

Experiment in all cases: DAPPL (digital affinity profiling via proximity ligation, sequencing); 10 mM Tris-HCl pH 7.5, 50 mM NaCl, 1 mM DTT, 4% glycerol, room temperature, 30 min; GST-TFs on glutathione beads, 16-mer random dsDNA library, 0.1% formaldehyde crosslink after washing; high values mean tight binding
Common to all, as to conditions: protein: recombinant; tags: N-terminal GST; dsDNA, one strand shown

The target in one assay is T1, FLI1 (Homo sapiens, UniProt Q01543 1-452).
T1 sequence: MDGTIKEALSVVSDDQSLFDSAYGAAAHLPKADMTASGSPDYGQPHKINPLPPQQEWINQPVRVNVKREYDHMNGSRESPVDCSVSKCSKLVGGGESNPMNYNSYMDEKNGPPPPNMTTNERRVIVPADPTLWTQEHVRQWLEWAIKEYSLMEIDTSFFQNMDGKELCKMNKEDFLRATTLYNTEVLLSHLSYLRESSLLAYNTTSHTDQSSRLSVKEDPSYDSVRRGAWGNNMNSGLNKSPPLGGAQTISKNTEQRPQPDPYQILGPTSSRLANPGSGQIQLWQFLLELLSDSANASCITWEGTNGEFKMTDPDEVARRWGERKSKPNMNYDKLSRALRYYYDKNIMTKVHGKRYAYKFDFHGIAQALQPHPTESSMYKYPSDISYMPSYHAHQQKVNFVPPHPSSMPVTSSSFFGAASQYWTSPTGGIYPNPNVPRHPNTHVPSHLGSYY
In short, it runs like this:
(§1)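 Binding signal is given per hexamer as its read frequency for a factor divided by its frequency in the tag-only sample. GST-fused human transcription factors were expressed in yeast, captured on glutathione beads, barcoded with DNA and pooled with that sample, then incubated with 200 nmole of a 16-mer random double-stranded DNA library in Tris/NaCl/DTT/glycerol buffer for 30 min at room temperature. The pools were then washed, crosslinked, proximity-ligated, amplified by PCR and sequenced on an Illumina NextSeq500.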

The next assay addresses T2, ELK1 (Homo sapiens, UniProt P19419 1-428).
T2 sequence: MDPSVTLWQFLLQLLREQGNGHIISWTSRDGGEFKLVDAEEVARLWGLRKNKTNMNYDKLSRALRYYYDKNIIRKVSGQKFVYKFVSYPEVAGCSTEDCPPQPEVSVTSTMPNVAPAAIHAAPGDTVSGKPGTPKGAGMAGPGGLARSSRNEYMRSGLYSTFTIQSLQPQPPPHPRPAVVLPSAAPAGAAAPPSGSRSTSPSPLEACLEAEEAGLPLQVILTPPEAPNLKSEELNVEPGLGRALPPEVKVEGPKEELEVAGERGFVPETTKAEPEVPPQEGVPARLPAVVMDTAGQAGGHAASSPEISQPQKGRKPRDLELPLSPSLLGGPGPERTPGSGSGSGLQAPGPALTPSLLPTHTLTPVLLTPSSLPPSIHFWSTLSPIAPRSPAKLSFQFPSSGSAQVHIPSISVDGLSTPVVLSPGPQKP
In short, it runs like this:
as §1

For another assay, the target named is T3, GABPA (Homo sapiens, UniProt Q06546 1-454).
T3 sequence: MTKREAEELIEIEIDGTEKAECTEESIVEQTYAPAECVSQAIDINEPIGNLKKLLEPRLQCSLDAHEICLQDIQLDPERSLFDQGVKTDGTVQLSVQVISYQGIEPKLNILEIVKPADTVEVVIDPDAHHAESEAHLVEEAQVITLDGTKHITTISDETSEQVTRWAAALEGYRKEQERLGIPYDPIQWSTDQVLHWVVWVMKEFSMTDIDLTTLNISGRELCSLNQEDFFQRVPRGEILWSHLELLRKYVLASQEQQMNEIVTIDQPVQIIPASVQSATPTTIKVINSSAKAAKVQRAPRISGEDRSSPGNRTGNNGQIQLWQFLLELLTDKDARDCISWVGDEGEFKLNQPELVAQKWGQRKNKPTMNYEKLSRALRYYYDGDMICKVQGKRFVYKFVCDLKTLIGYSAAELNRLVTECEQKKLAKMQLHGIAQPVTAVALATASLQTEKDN
In outline:
as §1

Another assay addresses T4, ERG (Homo sapiens, UniProt P11308 1-479).
T4 sequence: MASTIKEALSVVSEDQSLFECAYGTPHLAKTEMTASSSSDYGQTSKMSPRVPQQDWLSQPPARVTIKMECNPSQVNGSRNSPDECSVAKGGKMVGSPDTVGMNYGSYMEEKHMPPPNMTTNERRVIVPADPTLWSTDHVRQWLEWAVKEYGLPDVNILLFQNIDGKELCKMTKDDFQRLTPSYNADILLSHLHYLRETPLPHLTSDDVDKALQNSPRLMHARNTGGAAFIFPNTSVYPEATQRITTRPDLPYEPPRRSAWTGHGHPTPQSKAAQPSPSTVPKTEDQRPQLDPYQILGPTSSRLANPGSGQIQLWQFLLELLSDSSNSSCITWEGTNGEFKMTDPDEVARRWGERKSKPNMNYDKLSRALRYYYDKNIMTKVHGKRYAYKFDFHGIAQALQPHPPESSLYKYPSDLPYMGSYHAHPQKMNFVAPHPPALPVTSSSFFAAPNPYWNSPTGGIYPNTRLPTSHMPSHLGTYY
In outline:
as §1

In the next assay the target is ELF1 (Homo sapiens, UniProt P32519 1-619). In short, it runs like this: as §1
Chain of ELF1 (P32519 whole entry): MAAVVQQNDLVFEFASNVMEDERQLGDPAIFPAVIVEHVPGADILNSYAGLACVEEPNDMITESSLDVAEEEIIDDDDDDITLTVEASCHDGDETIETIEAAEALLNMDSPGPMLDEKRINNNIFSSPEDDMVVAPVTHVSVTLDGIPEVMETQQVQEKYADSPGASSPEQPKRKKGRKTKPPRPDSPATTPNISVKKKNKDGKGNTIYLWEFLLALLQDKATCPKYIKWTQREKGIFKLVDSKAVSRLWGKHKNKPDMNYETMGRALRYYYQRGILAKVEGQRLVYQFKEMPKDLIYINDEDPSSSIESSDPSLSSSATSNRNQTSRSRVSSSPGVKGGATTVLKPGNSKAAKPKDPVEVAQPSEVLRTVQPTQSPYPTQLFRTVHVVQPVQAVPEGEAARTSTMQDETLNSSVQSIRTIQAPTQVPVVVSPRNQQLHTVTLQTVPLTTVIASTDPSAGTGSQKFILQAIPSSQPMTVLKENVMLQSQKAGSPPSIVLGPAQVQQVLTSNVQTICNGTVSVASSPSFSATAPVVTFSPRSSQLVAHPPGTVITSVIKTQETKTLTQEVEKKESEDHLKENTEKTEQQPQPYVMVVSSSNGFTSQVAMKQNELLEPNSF
A further assay concerns the target T5, EHF (Homo sapiens, UniProt Q9NZC4 1-300).
T5 sequence: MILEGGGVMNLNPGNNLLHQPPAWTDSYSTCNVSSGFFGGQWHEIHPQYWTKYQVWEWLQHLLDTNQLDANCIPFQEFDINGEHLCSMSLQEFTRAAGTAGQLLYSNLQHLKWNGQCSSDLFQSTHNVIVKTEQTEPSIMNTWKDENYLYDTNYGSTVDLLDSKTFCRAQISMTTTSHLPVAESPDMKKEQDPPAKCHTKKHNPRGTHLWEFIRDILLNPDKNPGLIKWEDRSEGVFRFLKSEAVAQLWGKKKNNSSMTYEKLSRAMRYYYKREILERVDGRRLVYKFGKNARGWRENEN
In short, it runs like this: as §1

The next assay addresses SPI1 (Homo sapiens, UniProt P17947 1-270). In short, it runs like this:
as §1

The target in another assay is SPIB (Homo sapiens, UniProt Q01892 1-262). In short, it runs like this: as §1
Chain of SPIB (Q01892 whole entry): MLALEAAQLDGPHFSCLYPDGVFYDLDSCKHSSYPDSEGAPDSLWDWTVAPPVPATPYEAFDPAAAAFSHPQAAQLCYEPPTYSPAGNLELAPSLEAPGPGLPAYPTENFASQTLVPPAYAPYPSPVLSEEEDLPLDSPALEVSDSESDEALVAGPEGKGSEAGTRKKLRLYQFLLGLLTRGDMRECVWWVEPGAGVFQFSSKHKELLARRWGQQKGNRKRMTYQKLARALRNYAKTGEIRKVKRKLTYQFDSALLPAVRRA
The next assay addresses T6, ELK3 (Homo sapiens, UniProt P41970 1-407).
T6 sequence: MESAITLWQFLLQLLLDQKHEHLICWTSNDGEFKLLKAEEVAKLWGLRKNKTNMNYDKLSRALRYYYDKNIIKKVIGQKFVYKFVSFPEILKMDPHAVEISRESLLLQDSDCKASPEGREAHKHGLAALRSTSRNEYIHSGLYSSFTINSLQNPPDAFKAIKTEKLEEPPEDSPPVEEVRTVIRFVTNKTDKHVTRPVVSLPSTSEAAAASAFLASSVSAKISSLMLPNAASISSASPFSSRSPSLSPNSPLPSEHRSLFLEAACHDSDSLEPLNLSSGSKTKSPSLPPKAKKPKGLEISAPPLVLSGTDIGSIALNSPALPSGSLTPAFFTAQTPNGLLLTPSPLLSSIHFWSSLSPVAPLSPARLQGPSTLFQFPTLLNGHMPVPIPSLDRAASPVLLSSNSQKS
In short, it runs like this:
as §1

The target in another assay is T7, FEV (Homo sapiens, UniProt Q99581 1-238).
T7 sequence: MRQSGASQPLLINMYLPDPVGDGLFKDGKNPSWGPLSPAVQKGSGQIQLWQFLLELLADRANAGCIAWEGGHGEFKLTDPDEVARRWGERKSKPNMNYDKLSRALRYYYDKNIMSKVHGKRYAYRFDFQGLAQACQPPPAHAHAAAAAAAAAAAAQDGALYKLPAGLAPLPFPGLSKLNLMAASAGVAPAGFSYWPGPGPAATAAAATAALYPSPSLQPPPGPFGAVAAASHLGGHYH
In outline: as §1

Another assay addresses ETV5 (Homo sapiens, UniProt P41161 1-510). In outline: as §1
Another assay has as its target T8, SPIC (Homo sapiens, UniProt Q8N5J4 1-248).
T8 sequence: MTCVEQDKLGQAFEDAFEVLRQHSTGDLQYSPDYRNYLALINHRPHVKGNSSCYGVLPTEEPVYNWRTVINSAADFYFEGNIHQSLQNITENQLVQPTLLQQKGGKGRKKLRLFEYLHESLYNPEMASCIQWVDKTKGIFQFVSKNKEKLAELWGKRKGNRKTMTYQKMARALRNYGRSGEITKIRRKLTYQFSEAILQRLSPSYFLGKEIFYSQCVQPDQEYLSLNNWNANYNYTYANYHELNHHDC
In short, it runs like this:
as §1

In a further assay the target is ELF4 (Homo sapiens, UniProt Q99607 1-663). In short, it runs like this:
as §1

The target in the next assay is T9, ELK4 (Homo sapiens, UniProt P28324-2 1-405).
T9 sequence: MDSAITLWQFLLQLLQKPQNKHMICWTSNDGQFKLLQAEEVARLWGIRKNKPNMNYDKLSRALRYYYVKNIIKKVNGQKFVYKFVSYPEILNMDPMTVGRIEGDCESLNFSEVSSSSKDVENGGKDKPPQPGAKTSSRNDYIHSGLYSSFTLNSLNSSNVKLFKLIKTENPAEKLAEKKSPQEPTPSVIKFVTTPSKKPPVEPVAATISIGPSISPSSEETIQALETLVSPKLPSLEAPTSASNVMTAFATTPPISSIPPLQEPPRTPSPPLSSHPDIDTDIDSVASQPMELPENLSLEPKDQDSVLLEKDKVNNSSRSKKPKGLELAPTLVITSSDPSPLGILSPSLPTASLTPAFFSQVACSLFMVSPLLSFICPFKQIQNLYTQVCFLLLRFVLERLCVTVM
In short, it runs like this: as §1

The target of the next assay is T10, ETV2 (Homo sapiens, UniProt O00321 1-342).
T10 sequence: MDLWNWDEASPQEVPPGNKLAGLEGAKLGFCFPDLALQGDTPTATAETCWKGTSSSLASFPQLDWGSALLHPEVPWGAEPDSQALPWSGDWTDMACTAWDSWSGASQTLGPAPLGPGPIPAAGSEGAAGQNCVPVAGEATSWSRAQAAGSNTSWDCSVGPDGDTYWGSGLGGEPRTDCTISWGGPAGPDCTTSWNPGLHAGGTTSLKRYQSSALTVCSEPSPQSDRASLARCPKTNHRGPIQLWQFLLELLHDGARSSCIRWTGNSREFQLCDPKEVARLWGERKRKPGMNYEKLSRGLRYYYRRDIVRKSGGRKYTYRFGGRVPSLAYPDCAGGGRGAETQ
In outline:
as §1

The target of a further assay is T11, ELF3 (Homo sapiens, UniProt P78545 1-371).
T11 sequence: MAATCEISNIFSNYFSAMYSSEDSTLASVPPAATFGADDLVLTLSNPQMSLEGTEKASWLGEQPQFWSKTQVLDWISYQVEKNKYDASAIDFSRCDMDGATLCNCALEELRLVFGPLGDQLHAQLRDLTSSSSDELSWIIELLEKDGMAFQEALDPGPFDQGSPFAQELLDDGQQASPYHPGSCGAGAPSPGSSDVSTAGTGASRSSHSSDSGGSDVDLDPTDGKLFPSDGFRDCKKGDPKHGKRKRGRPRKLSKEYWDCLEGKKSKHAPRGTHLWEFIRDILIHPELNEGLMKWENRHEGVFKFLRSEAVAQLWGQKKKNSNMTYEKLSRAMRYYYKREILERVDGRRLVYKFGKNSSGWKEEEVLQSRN
In outline:
as §1

A further assay concerns the target CRX (Homo sapiens, UniProt O43186 1-299). In outline: as §1
A further assay concerns the target ETV1 (Homo sapiens, UniProt P50549 1-477). In short, it runs like this: as §1

Chain of ETV1 (P50549 whole entry): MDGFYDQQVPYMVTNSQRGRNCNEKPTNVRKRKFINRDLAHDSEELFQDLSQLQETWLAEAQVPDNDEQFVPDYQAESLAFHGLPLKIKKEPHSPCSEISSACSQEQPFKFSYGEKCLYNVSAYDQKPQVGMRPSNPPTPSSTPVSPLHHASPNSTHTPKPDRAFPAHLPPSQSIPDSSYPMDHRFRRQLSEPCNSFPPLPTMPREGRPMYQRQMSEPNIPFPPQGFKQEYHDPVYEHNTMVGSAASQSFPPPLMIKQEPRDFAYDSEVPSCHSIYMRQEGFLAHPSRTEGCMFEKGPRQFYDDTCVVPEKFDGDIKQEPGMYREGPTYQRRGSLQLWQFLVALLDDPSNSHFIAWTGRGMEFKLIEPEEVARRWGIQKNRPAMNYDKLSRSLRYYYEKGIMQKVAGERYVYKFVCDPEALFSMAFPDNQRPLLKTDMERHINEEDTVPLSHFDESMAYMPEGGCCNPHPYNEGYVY
Chain of ETV5 (P41161 whole entry): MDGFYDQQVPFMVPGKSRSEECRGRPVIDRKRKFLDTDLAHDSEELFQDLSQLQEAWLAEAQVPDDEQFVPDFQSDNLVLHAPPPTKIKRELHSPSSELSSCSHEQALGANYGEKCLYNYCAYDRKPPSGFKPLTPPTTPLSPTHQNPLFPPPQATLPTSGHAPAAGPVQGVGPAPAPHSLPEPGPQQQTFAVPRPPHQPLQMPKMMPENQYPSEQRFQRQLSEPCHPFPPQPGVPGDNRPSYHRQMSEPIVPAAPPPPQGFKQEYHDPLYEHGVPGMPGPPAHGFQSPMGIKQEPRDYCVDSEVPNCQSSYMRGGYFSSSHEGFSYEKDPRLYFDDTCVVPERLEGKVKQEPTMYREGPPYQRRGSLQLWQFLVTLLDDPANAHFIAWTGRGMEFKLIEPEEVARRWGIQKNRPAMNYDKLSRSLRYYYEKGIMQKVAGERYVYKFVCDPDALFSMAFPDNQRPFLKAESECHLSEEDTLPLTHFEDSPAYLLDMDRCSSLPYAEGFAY
Chain of ELF4 (Q99607 whole entry): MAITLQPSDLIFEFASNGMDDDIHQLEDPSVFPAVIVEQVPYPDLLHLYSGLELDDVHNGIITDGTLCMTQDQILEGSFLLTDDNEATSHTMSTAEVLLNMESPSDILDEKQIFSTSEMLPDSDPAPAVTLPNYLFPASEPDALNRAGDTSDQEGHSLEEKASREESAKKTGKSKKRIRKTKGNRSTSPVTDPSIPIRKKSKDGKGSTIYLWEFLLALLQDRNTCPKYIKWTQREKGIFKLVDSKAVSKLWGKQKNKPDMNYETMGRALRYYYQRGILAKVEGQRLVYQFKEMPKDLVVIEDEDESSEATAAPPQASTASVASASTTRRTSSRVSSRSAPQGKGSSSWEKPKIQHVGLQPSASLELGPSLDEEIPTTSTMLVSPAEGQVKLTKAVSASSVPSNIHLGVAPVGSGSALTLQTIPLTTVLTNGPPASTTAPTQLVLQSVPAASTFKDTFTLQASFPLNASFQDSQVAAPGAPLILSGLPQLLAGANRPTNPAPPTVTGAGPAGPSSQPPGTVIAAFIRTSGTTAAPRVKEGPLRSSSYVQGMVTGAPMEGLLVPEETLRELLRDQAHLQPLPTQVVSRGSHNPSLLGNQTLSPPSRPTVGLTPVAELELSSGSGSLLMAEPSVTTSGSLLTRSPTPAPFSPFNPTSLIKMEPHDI
Chain of CRX (O43186 whole entry): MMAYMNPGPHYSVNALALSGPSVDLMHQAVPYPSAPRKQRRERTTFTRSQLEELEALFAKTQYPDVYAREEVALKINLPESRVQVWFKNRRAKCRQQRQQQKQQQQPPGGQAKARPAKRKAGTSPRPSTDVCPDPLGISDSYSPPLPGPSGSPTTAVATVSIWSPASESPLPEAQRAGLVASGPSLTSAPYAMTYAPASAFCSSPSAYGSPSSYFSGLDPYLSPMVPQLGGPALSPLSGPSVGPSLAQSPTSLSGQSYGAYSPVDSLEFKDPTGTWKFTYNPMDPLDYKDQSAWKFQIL

Take AAAGGG: the binding signal with FLI1 was 1.21 fold enrichment (6-mer frequency, TF over GST control); in the assay with ELK1, 1.11 fold enrichment (6-mer frequency, TF over GST control); with GABPA, 1.22 fold enrichment (6-mer frequency, TF over GST control); with ERG, 1.12 fold enrichment (6-mer frequency, TF over GST control); with ELF1 it was 1.09 fold enrichment (6-mer frequency, TF over GST control); in the assay with EHF it was 1.2 fold enrichment (6-mer frequency, TF over GST control). Further, the binding signal with SPI1 was 1.68 fold enrichment (6-mer frequency, TF over GST control); with SPIB, 1.19 fold enrichment (6-mer frequency, TF over GST control); with ELK3, 1.1 fold enrichment (6-mer frequency, TF over GST control); in the assay with FEV it was 1.11 fold enrichment (6-mer frequency, TF over GST control); with ETV5, 1.21 fold enrichment (6-mer frequency, TF over GST control); with SPIC it was 1.22 fold enrichment (6-mer frequency, TF over GST control). Moreover, the binding signal with ELF4 is 1.19 fold enrichment (6-mer frequency, TF over GST control); with ELK4 it was 1.1 fold enrichment (6-mer frequency, TF over GST control); with ETV2, 1.05 fold enrichment (6-mer frequency, TF over GST control); with ELF3, 1.25 fold enrichment (6-mer frequency, TF over GST control); with CRX, 1.08 fold enrichment (6-mer frequency, TF over GST control); in the assay with ETV1, 1.26 fold enrichment (6-mer frequency, TF over GST control).
For CACACA, the binding signal is 1.17 fold enrichment (6-mer frequency, TF over GST control) in the assay with FLI1; 1.08 fold enrichment (6-mer frequency, TF over GST control) with ELK1; 1.14 fold enrichment (6-mer frequency, TF over GST control) with GABPA; 1.15 fold enrichment (6-mer frequency, TF over GST control) with ERG; 1.16 fold enrichment (6-mer frequency, TF over GST control) with ELF1; 1.19 fold enrichment (6-mer frequency, TF over GST control) with EHF. The binding signal was 1.07 fold enrichment (6-mer frequency, TF over GST control) in the assay with SPI1; 1.17 fold enrichment (6-mer frequency, TF over GST control) in the assay with SPIB; 1.2 fold enrichment (6-mer frequency, TF over GST control) with ELK3; 1.18 fold enrichment (6-mer frequency, TF over GST control) with FEV; 1.16 fold enrichment (6-mer frequency, TF over GST control) with ETV5; 1.07 fold enrichment (6-mer frequency, TF over GST control) in the assay with SPIC. Further, the binding signal in the assay with ELF4 was 1.16 fold enrichment (6-mer frequency, TF over GST control); with ELK4, 1.1 fold enrichment (6-mer frequency, TF over GST control); with ETV2, 1.23 fold enrichment (6-mer frequency, TF over GST control); with ELF3 it was 1.09 fold enrichment (6-mer frequency, TF over GST control); in the assay with ETV1, 1.06 fold enrichment (6-mer frequency, TF over GST control).
